From PubChem BioAssay (NCI)
Several values for one entry are separate records, joined by “and”; a condition that tells them apart may be missing. Equal entries are not always repeated. The panel holds about 83,000 compounds, 20% with a hit somewhere; the sample as a whole holds those more often.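 Single-dose data. Exposure time 48 hours. Values below 10 considered active.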 Activity calls are given as the source filed them.

Tests used:
Assay in all cases: NCI-60 one-dose screen, 48 h (100 = growth as untreated, 0 = no growth, -100 = all killed)
Conditions in all cases: 10 µM unless noted
[1] = tested on: HCT-15 colon
[2] = tested on: HT29 colon
[3] = tested on: SNB-75 CNS
[4] = tested on: SNB-19 CNS
[5] = tested on: U251 CNS
[6] = tested on: PC-3 prostate
[7] = tested on: SK-MEL-5 melanoma
[8] = tested on: UACC-62 melanoma
[9] = tested on: LOX IMVI melanoma
[10] = tested on: SK-MEL-28 melanoma
[11] = tested on: SK-MEL-2 melanoma
[12] = tested on: EKVX NSCLC
[13] = tested on: SN12C renal
[14] = tested on: UO-31 renal
[15] = tested on: TK-10 renal
[16] = tested on: ACHN renal
[17] = tested on: CAKI-1 renal
[18] = tested on: A498 renal
[19] = tested on: CCRF-CEM leukemia
[20] = tested on: MOLT-4 leukemia

Row | Compound | growth [1] | growth [2] | growth [3] | growth [4] | growth [5] | growth [6] | growth [7] | growth [8] | growth [9] | growth [10] | growth [11] | growth [12] | growth [13] | growth [14] | growth [15] | growth [16] | growth [17] | growth [18] | growth [19] | growth [20]
1 | COc1ccc(-c2nn3c(-c4cc(F)c(Cl)cc4Cl)nnc3s2)cc1 | 42% (inactive) | 5.17% (active) | 7.7% (active) | 40.6% (inactive) | 35.6% (inactive) | 42.8% (inactive) | 20.1% (inactive) | 44.4% (inactive) | 42.1% (inactive) | 36.7% (inactive) | 66.8% (inactive) | 75.4% (inactive) | 72.5% (inactive) | 49.7% (inactive) | 105% (inactive) | 66.7% (inactive) | 37.7% (inactive) | 65.9% (inactive) | 9.61% (active) | 21.6% (inactive)
2 | CON1CCC[C@]2(C)[C@H]3CC[C@@H]4[C@H]5[C@@H](O)C(C)(C)CC[C@]5(CO)CC[C@@]4(C)[C@]3(C)CC[C@H]2C1(C)C | 106% (inactive) | 91.2% (inactive) | 98.7% (inactive) | 100% (inactive) | 90% (inactive) | 59.6% (inactive) | 102% (inactive) | 96% (inactive) | 87.7% (inactive) | 107% (inactive) | 103% (inactive) | 98.1% (inactive) | 93.1% (inactive) | 95.2% (inactive) | 105% (inactive) | 107% (inactive) | 97.4% (inactive) | 114% (inactive) | 94.5% (inactive) | 83.7% (inactive)
3 | COc1ccc(-c2cc3cnc4ccccc4c3oc2=O)cc1 | 92.3% (inactive) | 96.8% (inactive) | 104% (inactive) | 99% (inactive) | 94% (inactive) | 92.5% (inactive) | 104% (inactive) | 96.5% (inactive) | 97.6% (inactive) | 100% (inactive) | 120% (inactive) | 101% (inactive) | 100% (inactive) | 88.7% (inactive) | 99.2% (inactive) | 106% (inactive) | 89.7% (inactive) | 93.1% (inactive) | 89% (inactive) | 104% (inactive)
4 | CCOC(=O)c1nnn(Cc2cc(=O)oc3c2ccc2ccccc23)c1C | 104% (inactive) | 96.7% (inactive) | 91.6% (inactive) | 98.2% (inactive) | 104% (inactive) | 89.2% (inactive) | 101% (inactive) | 98.7% (inactive) | 101% (inactive) | 109% (inactive) | 110% (inactive) | 105% (inactive) | 96.7% (inactive) | 77.3% (inactive) | 101% (inactive) | 97.9% (inactive) | 98% (inactive) | 108% (inactive) | 88.2% (inactive) | 108% (inactive)
5 | c1cc(NCCCCN2CCOCC2)c2ccc3c(ccc4c(NCCN5CCOCC5)ccnc43)c2n1 | 70.7% (inactive) | 83.1% (inactive) | 86.8% (inactive) | 68.2% (inactive) | 92.4% (inactive) | 57.2% (inactive) | 98.7% (inactive) | 98.9% (inactive) | 45.9% (inactive) | 94% (inactive) | 99.2% (inactive) | 94.8% (inactive) | 64.8% (inactive) | 64.7% (inactive) | 143% (inactive) | 60.2% (inactive) | 64.2% (inactive) | 86.1% (inactive) | 36.9% (inactive) | 43.2% (inactive)
6 | Oc1ccccc1C=Nc1ccc(N2CCN(c3ccccc3)CC2)cc1 | 99.8% (inactive) | 99.5% (inactive) | 79.9% (inactive) | 107% (inactive) | 99.9% (inactive) | 77.8% (inactive) | 97.2% (inactive) | 95.4% (inactive) | 98.5% (inactive) | 109% (inactive) | 102% (inactive) | 113% (inactive) | 102% (inactive) | 86.3% (inactive) | 93.8% (inactive) | 72.9% (inactive) | 91.9% (inactive) | 98.6% (inactive) | 62.2% (inactive) | 93.5% (inactive)
7 | CCNC(=O)Nc1ncccc1OCc1ccc(F)cc1 | 99.7% (inactive) | 95.5% (inactive) | 102% (inactive) | 102% (inactive) | 96.8% (inactive) | 103% (inactive) | 101% (inactive) | 94.6% (inactive) | 94.6% (inactive) | 113% (inactive) | 99.8% (inactive) | 102% (inactive) | 107% (inactive) | 93.7% (inactive) | 92.8% (inactive) | 108% (inactive) | 90.1% (inactive) | 88.3% (inactive) | 101% (inactive) | 98% (inactive)
8 | CC[C@H](C)[C@H](NC(=O)[C@H](CCCCN)NC(=O)[C@H](CCCCN)NC(=O)[C@@H](NC(=O)[C@@H](NC(=O)[C@@H](N)Cc1cnc[nH]1)[C@@H](C)CC)[C@@H](C)CC)C(=O)N[C@@H](CCCNC(=N)N)C(=O)N[C@H](C(=O)N[C@@H](Cc1c[nH]c2ccccc12)C(=O)N[C@@H](Cc1ccc(O)cc1)C(=O)N[C@@H](CCCNC(=N)N)C(=O)N[C@@H](CCCCN)C(=O)N[C@@H](C)C(=O)N[C@@H](Cc1c[nH]c2ccccc12)C(=O)N[C@@H](Cc1cnc[nH]1)C(=O)N[C@H](C(=O)N[C@@H](CC(C)C)C(=O)NCC(=O)N[C@@H](CCCCN)C(=O)N[C@H](C(N)=O)C(C)C)C(C)C)[C@@H](C)O | 21.4% (inactive) | 60.4% (inactive) | 72.7% (inactive) | 58.6% (inactive) | 20.2% (inactive) | 67.1% (inactive) | 13.2% (inactive) | -56.3% (active) | 70.5% (inactive) | 18.9% (inactive) | 12.7% (inactive) | -26.4% (active) | 12.1% (inactive) | 81.9% (inactive) | -16.8% (active) | 70.8% (inactive) | 17.5% (inactive) | 66.2% (inactive) | 76.2% (inactive) | 56.7% (inactive)
9 | Cc1c(C(C)(C)O)cn2ncnc(Oc3ccc(NC(=O)Nc4ccc(Cl)c(C(F)(F)F)c4)cc3)c12 | 36.8% (inactive) | 34.6% (inactive) | 33.8% (inactive) | 30.8% (inactive) | 31.8% (inactive) | 21.5% (inactive) | 56.2% (inactive) | 55.5% (inactive) | -9.63% (active) | 53.1% (inactive) | 75.9% (inactive) | 30.8% (inactive) | 44.3% (inactive) | 50.9% (inactive) | 45.9% (inactive) | 21% (inactive) | 29.2% (inactive) | 11.6% (inactive) | 34.1% (inactive) | 18.2% (inactive)
10 | CCCNNC(=O)/C=C/c1ccc(CNCCc2c(C)[nH]c3ccccc23)cc1 | 42.8% [2.5 µM] (inactive) | 5.78% [2.5 µM] (active) | 56.9% [2.5 µM] (inactive) | 28.6% [2.5 µM] (inactive) | 8.11% [2.5 µM] (active) | 31.5% [2.5 µM] (inactive) | -13.3% [2.5 µM] (active) | -46% [2.5 µM] (active) | 0.891% [2.5 µM] (active) | 10.1% [2.5 µM] (inactive) | 13.7% [2.5 µM] (inactive) | 50.4% [2.5 µM] (inactive) | 26.3% [2.5 µM] (inactive) | 13.8% [2.5 µM] (inactive) | -16.2% [2.5 µM] (active) | -15.4% [2.5 µM] (active) | -4.92% [2.5 µM] (active) | -37.6% [2.5 µM] (active) | 27.6% [2.5 µM] (inactive) | 13.3% [2.5 µM] (inactive)
11 | Nc1ccccc1SC(CC(=O)c1ccccc1)c1ccc([N+](=O)[O-])cc1 (stereo not given) | 87.7% (inactive) and 59% (inactive) | 19.7% (inactive) and 39.1% (inactive) | 84.6% (inactive) and 80.8% (inactive) | 93.2% (inactive) and 101% (inactive) | 62.6% (inactive) and 57.4% (inactive) | 70.9% (inactive) and 59.6% (inactive) | 105% (inactive) | 90.9% (inactive) and 84.5% (inactive) | 41.7% (inactive) and 45.5% (inactive) | 94.4% (inactive) and 99.6% (inactive) | 137% (inactive) and 87.4% (inactive) | 97.1% (inactive) | 94% (inactive) and 92.5% (inactive) | 55.1% (inactive) and 39.2% (inactive) | 118% (inactive) and 109% (inactive) | 99.8% (inactive) and 93.6% (inactive) | 70.2% (inactive) and 91.7% (inactive) | 94.6% (inactive) and 99.5% (inactive) | 69.2% (inactive) and 51.9% (inactive) | 82.3% (inactive) and 61.6% (inactive)
